The values below come from publication PMC5540273 (PLoS ONE, 2017).

Like-named read-outs stand apart in the source and are kept apart here.

The test system of one assay is FGFR1. Particulars: concentration: 1 μM, replicates: in singlicate; n = 1.
The test system of another assay is FGFR2. Particulars: concentration: 1 μM, replicates: in singlicate; n = 1.
The subject of a further assay is FGFR3. The following applies: concentration: 1 μM, replicates: in singlicate; n = 1.
The next assay has as its system FGFR4. The following applies: concentration: 1 μM, replicates: in singlicate; n = 1.
Another assay concerns FGR. The following applies: concentration: 1 μM, replicates: in singlicate; n = 1.
Another assay has as its system FLT1. The following applies: concentration: 1 μM, replicates: in singlicate; n = 1.
The subject of a further assay is FLT3-autoinhibited. The following applies: concentration: 1 μM, replicates: in singlicate; n = 1.
The next assay deals with FLT3. Particulars: concentration: 1 μM, replicates: in singlicate; n = 1.
The next assay deals with FLT4. Particulars: concentration: 1 μM, replicates: in singlicate; n = 1.
The subject of another assay is FRK. The following applies: concentration: 1 μM, replicates: in singlicate; n = 1.
The subject of the next assay is FYN. The following applies: concentration: 1 μM, replicates: in singlicate; n = 1.
Another assay relates to GAK. The following applies: concentration: 1 μM, replicates: in singlicate; n = 1.
A further assay concerns T1, GCN2(Kin.Dom.2,S808G).
T1 construct: gene EIF2AK4
The following applies: concentration: 1 μM, replicates: in singlicate; n = 1.

The next assay relates to GRK1. Particulars: concentration: 1 μM, replicates: in singlicate; n = 1.
The next assay has as its system T2, GRK2.
T2 construct: gene ADRBK1
The following applies: concentration: 1 μM, replicates: in singlicate; n = 1.

The test system of the next assay is T3, GRK3.
T3 construct: gene ADRBK2
The following applies: concentration: 1 μM, replicates: in singlicate; n = 1.

Another assay concerns GRK4. Particulars: concentration: 1 μM, replicates: in singlicate; n = 1.
For another assay, the system named is GRK7. Particulars: concentration: 1 μM, replicates: in singlicate; n = 1.
For the next assay, the system named is GSK3A. The following applies: concentration: 1 μM, replicates: in singlicate; n = 1.
In the next assay the test system is GSK3B. The following applies: n = 1.
Setting [1] is: concentration: 1 μM, replicates: in singlicate.
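Further: KINOMEscan kinase panel screen.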

As to `O=C(Nc1n[nH]c2nc(-c3ccccc3)ccc12)C1CC1` [SB-708999], the “%Inh” value was found to be 0% with FGFR1; 33% in the assay with FGFR2; 26% in the assay on FGFR3; 12% in the assay with FGFR4; 9% in the assay with FGR; 11% with FLT1. Moreover, the “%Inh” value in the assay on FLT3-autoinhibited is recorded as 0%; in the assay on FLT3, 42%; with FLT4 it was 4%; in the assay with FRK, 5%; in the assay on FYN, 0%; with GAK, 17%. The “%Inh” value in the assay with GCN2(Kin.Dom.2,S808G) worked out at 0%; in the assay on GRK1, 10%; in the assay with GRK2 it was 0%; in the assay on GRK3 it was 28%; with GRK4 it was 9%; with GRK7 it was 0%. The figures for the “%Inh” value in the assay on GSK3A and in the assay on GSK3B (1 µM) were 77% and 12%, respectively.
Turning to `CN(C)CCNS(=O)(=O)c1ccc(-c2ccnc3[nH]ccc23)cc1` [GSK977620], the “%Inh” value with FGFR1 was 33%; in the assay with FGFR2, 9%; in the assay with FGFR3, 5%; in the assay with FGFR4, 0%; in the assay on FGR it was 4%; in the assay with FLT1, 38%. Also, the “%Inh” value in the assay with FLT3-autoinhibited was determined as 11%; with FLT3, 65%; with FLT4, 15%; in the assay on FRK, 6%; with FYN, 18%; with GAK it was 1%. Moreover, the “%Inh” value with GCN2(Kin.Dom.2,S808G) was determined as 14%; with GRK1 it was 71%; with GRK2, 0%; with GRK3, 72%; in the assay on GRK4, 0%; in the assay on GRK7, 86%. The “%Inh” value in the assay with GSK3A is 0%; with GSK3B (setting [1]) it was 11%.
Regarding `Cl.Cl.NC(CNC(=O)c1cc(Br)c(-c2ccnc3[nH]ccc23)s1)c1ccccc1` (stereo not shown) [GSK1322949], the “%Inh” value in the assay on FGFR1 is given as 45%; in the assay on FGFR2 it was 39%; in the assay with FGFR3, 26%; in the assay on FGFR4, 29%; with FGR it was 14%; in the assay with FLT1, 64%. The “%Inh” value with FLT3-autoinhibited is 1%; with FLT3 it was 90.9%; with FLT4 it was 17%; with FRK it was 0%; with FYN it was 17%; in the assay with GAK it was 85%. The “%Inh” value in the assay on GCN2(Kin.Dom.2,S808G) is 0%; in the assay on GRK1, 3%; in the assay on GRK2, 39%; in the assay on GRK3, 70%; with GRK4, 76%; in the assay on GRK7, 75%. Also, the “%Inh” value in the assay with GSK3A was 0%; with GSK3B (setting [1]), 3%.
`Cc1ccc(NC(=O)c2ccc(Cl)c(Cl)c2)cc1-c1ccc(C(=O)Nc2ccncc2)cc1` [GSK1398460]: the “%Inh” value is 0% in the assay on FGFR1; 0% in the assay on FGFR2; 14% in the assay on FGFR3; 6% in the assay on FGFR4; 26% in the assay with FGR; 70% in the assay on FLT1. The “%Inh” value came out at 14% in the assay on FLT3-autoinhibited; 5% in the assay with FLT3; 57% in the assay on FLT4; 82% in the assay on FRK; 31% with FYN; 45% in the assay on GAK. In addition, the “%Inh” value in the assay on GCN2(Kin.Dom.2,S808G) was determined as 8%; in the assay on GRK1 it was 0%; with GRK2 it was 0%; in the assay with GRK3, 24%; with GRK4, 4%; in the assay on GRK7, 0%. In addition, the “%Inh” value in the assay on GSK3A stood at 6%; in the assay on GSK3B (setting [1]), 15%.
Regarding `CN(c1ccc(NC(=O)Nc2cccc(Cl)c2)cc1)c1ccnc(N)n1.Cl` [GW830707], the “%Inh” value in the assay with FGFR1 was determined as 9%; in the assay with FGFR2, 0%; with FGFR3, 0%; in the assay on FGFR4, 7%; in the assay with FGR it was 4%; in the assay with FLT1 it was 97.1%. For the same compound, the “%Inh” value with FLT3-autoinhibited was determined as 56%; in the assay on FLT3, 97.6%; in the assay on FLT4, 60%; in the assay with FRK it was 49%; in the assay on FYN it was 10%; with GAK, 10%. Besides, the “%Inh” value in the assay with GCN2(Kin.Dom.2,S808G) is 0%; in the assay with GRK1 it was 0%; in the assay on GRK2 it was 0%; with GRK3, 1%; in the assay with GRK4, 0%; in the assay on GRK7, 1%. The “%Inh” value in the assay with GSK3A stood at 17%; with GSK3B (setting [1]) it was 1%.
For the compound `CCn1c(-c2nonc2N)nc2c(-c3ccccc3)ncc(OCCCN)c21.O=C(O)C(F)(F)F.O=C(O)C(F)(F)F` [GSK260205], the “%Inh” value in the assay with FGFR1 is recorded as 30%; with FGFR2, 0%; in the assay on FGFR3 it was 0%; in the assay with FGFR4, 0%; in the assay on FGR, 38%; in the assay with FLT1, 37%. Moreover, the “%Inh” value came to 0% with FLT3-autoinhibited; 12% with FLT3; 43% in the assay on FLT4; 5% in the assay on FRK; 0% in the assay with FYN; 83% in the assay on GAK. Besides, the “%Inh” value in the assay on GCN2(Kin.Dom.2,S808G) was 0%; in the assay on GRK1, 0%; in the assay with GRK2 it was 0%; in the assay with GRK3, 63%; with GRK4, 0%; with GRK7, 0%. Also, the “%Inh” value is 15% with GSK3A and 17% with GSK3B (setting [1]).
Consider `Cc1cc(-c2ccnc(Nc3cccc(C#N)c3)n2)cc(C)c1O` [GSK1440913], for which the “%Inh” value in the assay with FGFR1 amounted to 0%; in the assay on FGFR2, 54%; in the assay on FGFR3 it was 27%; in the assay on FGFR4, 14%; with FGR it was 37%; in the assay with FLT1 it was 27%. For the same compound, the “%Inh” value is 12% in the assay with FLT3-autoinhibited; 48% with FLT3; 15% in the assay on FLT4; 60% with FRK; 0% in the assay with FYN; 79% with GAK. The “%Inh” value with GCN2(Kin.Dom.2,S808G) is 0%; in the assay with GRK1, 6%; with GRK2, 0%; in the assay with GRK3, 0%; in the assay on GRK4, 90.7%; in the assay on GRK7, 0%. Besides, the “%Inh” value in the assay on GSK3A was 93.8%; in the assay on GSK3B (setting [1]) it was 26%.
Regarding `CCNc1nccc(-c2c(-c3ccc(F)cc3)ncn2C2CCN(C)CC2)n1`, the “%Inh” value amounted to 0% in the assay with FGFR1; 6% in the assay on FGFR2; 0% with FGFR3; 0% with FGFR4; 0% with FGR; 18% in the assay on FLT1. Also, the “%Inh” value in the assay with FLT3-autoinhibited is given as 0%; in the assay with FLT3, 24%; in the assay on FLT4 it was 6%; with FRK, 0%; in the assay on FYN, 0%; in the assay on GAK, 57%. Also, the “%Inh” value in the assay on GCN2(Kin.Dom.2,S808G), in the assay with GRK1, with GRK2, with GRK3, with GRK4 and in the assay with GRK7 was 0% in each case. The entries for the “%Inh” value in the assay on GSK3A and in the assay with GSK3B (setting [1]) were 21% and 0%, respectively.
